Source: PubChem BioAssay (NCATS)
Activity calls are given as the source filed them. Calls come from the whole dose curve; as a rule, active = well fitted inhibition curve with a large enough effect; inconclusive = small, poorly fitted or top-dose-only effect; inactive = flat fitted curve, though single readings scatter.

target: Luciferin 4-monooxygenase (Photinus pyralis) (UniProt P08659); assay: Primary firefly luciferase (FLuc) qHTS assay for identification of artifact compounds. (AID 1845220); settings: purified firefly luciferase, luminescence, 5 min; series mostly up to 54.1 µM; activity change, negative = inhibition: at the top concentration; note: nearly all actives have a fitted effect of over 60% in size;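 for activity change, negative = inhibition: plate controls were DMSO vehicle for no effect and no enzyme for full effect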
Procedure, shortened: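 In this counter-screen for luciferase artifacts, test compounds met substrate (10 uM each luciferin and ATP) before 10 nM enzyme started the reaction. Light output was measured 5 min later.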

SMILES	activity change, negative = inhibition	outcome
CN1CCN(C(=O)CN[C@@H]2C[C@H]2c2ccc(OCc3ccccc3)cc2)CC1	-22.2% (inactive)	
O=C(N[C@H]1CCC[C@H](CO)C1)C1CCN(c2nc3cc(Cl)c(-c4ccc(Cl)cc4)cc3o2)CC1		inactive
Cn1ncc(Cl)c1-c1cc(C(=O)N[C@H](CN)Cc2cccc(F)c2)sc1Cl		inactive
C=C(C)C(=O)O[C@H]1[C@H]2C(=C)C(=O)O[C@@H]2/C=C(\CO)CC/C=C(/C=O)[C@@H]1O	-8.18% (inactive)	
Cc1noc(C)c1-c1cc(O)cc(C(O)c2ccccc2)c1 (stereo not given)	-1.04% (inactive)	
C=C1C(=O)OC2/C=C(/C)C3=CC(=O)C(C)(CC(OC(=O)/C(C)=C/COC(C)=O)C12)O3 (stereo not given)	-25% [at 25.7 µM] (inactive)	
C[C@@H](O[C@H]1OCCN(Cc2nn(P(=O)(O)O)c(=O)[nH]2)[C@H]1c1ccc(F)cc1)c1cc(C(F)(F)F)cc(C(F)(F)F)c1		inactive [at 25.7 µM]
Cn1ncc(Cl)c1-c1cc(C(=O)NC(CN)Cc2ccc(F)c(F)c2)oc1Cl (stereo not given)		inactive
O=c1[nH]c2cccc(N3CCN(Cc4ccc(-c5ccccc5)cc4)CC3)c2o1		inactive
CS(=O)(=O)Nc1ccc2oc3c(OC(F)F)ccc(C(=O)Nc4c(Cl)cncc4Cl)c3c2c1	-1.43% (inactive)	
O=C(NCCCN1CCC2(CC1)OCc1ccccc12)[C@H]1CCCN1Cc1ccccc1		inactive
O=C(c1ccc(Cl)cc1)N1CCN(c2ccnc3cc(Cl)ccc23)CC1	2.94% (inactive)	
COc1cc(O)cc(OC2OC(CO)C(O)C(O)C2O)c1 (stereo not given)	2.73% (inactive)	
O=C(NCc1ccc(OC(F)(F)F)cc1)C1c2c(F)cccc2C(=O)N1CCc1ccccn1 (stereo not given)		inactive
C=CC(=O)N1CC(N2CCN(C(=O)CNc3cc(C4CC4)c(Cl)cc3O)CC2)C1		inactive
CC(C)CCNC(=O)[C@H](CC(C)C)NC(=O)[C@H]1O[C@@H]1C(=O)O		inactive
CC(C)c1c(O)ccc2c1CC[C@H]1C(C)(C)CCC[C@]21C		inactive
CC(=O)O[C@@H]1[C@H](O[C@@H]2O[C@@H](CO)[C@H](O)[C@H]2O)[C@@H](O[C@@H]2O[C@@H](C)[C@H](O[C@@H]3OC[C@@H](O)[C@H](O)[C@H]3O)[C@@H](O)[C@H]2O)[C@H](OC(=O)[C@]23CCC(C)(C)C[C@H]2C2=CCC4[C@@]5(C)CC[C@H](O[C@@H]6O[C@H](C(=O)O)[C@@H](O)[C@H](O)[C@H]6O[C@@H]6O[C@H](CO)[C@H](O)[C@H](O)[C@H]6O)[C@@](C)(C=O)C5CC[C@@]4(C)[C@]2(C)C[C@H]3O)O[C@@H]1C (stereo not given in full)		inactive [at 11.6 µM]
CCN1CCC[C@@H]1CNC(=O)c1ccc2c(c1)NC(=O)c1cccc(C)c1S2	-6.11% (inactive)	
C=CCCN1CCC2(CC1)CN(C(=O)c1c(F)cccc1F)c1ccc(Cl)cc12		inactive
O=C(Nc1cnc(Cl)nc1)c1ccc(F)c(F)c1		inactive
COc1cc(NC(=O)c2cccc(-n3cc(NC(=O)Nc4cccc(C)c4)cn3)c2)cc(OC)c1OC	4.67% (inactive)	
CC(=O)Nc1cccc(Nc2ncnc(N3CCC(OCc4ccc(OC(F)(F)F)cc4)CC3)n2)c1C	1.37% (inactive)	
C=C(C)C(=O)O[C@H]1[C@H]2C(=C)C(=O)O[C@@H]2C[C@@H](C)[C@@H]2O[C@@H]2C(=O)[C@](C)(O)[C@@H]1OC(=O)C(=C)C	-3.31% [at 25.7 µM] (inactive)	
CCN1CCN(Cc2ccc(NC(=O)c3ccc(C)c(Oc4ccnc5[nH]ccc45)c3)cc2C(F)(F)F)CC1		inactive
CCCn1ncc(CN2CCCC(C(=O)c3cccc(OC(C)C)c3)C2)c1C (stereo not given)	-11.3% (inactive)	
COc1ccc(-c2cnc3c(-c4cccc5ncccc45)cnn3c2)cc1	-4.83% (inactive)	
COC(=O)N1CCC(n2ncc3c(N4CCOCC4)nc(-c4ccc(NC(=O)NC5CC5)cc4)nc32)CC1	0.646% (inactive)	
COc1ccc(C[C@H]2COC(=O)[C@@H]2Cc2ccc(O[C@@H]3O[C@H](CO)[C@@H](O)[C@H](O)[C@H]3O)c(OC)c2)cc1OC	-3.52% [at 25.7 µM] (inactive)	
CC(C)(Cc1ccccc1)NCC(O)c1ccc(O)c(NS(C)(=O)=O)c1 (stereo not given)	-7% (inactive)	
